RecA splice inh = Mtb RecA intein splicing inhibitors, primary screen, biochemical, fluorescence, HTS | cell-free RecA intein splicing | inhibition, % (concentration not given with the values) | actives 0.75% (n = 290,000) | AID 2221, 2009; in the data active = inhibition above about 30%;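 note: 0% = vehicle wells and 100% = reference inhibitor control wells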
PrPC TRFRET = inhibitors of human cell surface prion protein PrPC, primary screen, cell-based, TR-FRET; Major prion protein (Homo sapiens), P04156; TR-FRET read-out; inhibition, % at 13.8 µM; actives 0.43% (n = 370,000); in the data active = inhibition above about 24%; note: 0% = median of the test wells and 100% = reference compound wells
BJeLR lethal = MLPCN primary cell-based screen for lethality selective to Ras in HRASV12 cells | AID 1554, 2009 | BJeLR (HRASV12) viability, CellTiter-Glo ATP luminescence, 48 h | actives 0.17% (n = 300,000) | inhibition, % (test concentration not listed); in the data active = inhibition above about 50%
Mtb FBA inh = Mtb FBA enzyme inhibitors, primary screen, biochemical, fluorescence, strain H37Rv. actives 2.3% (n = 360,000). inhibition, % at 1 µM. purified M. tuberculosis FBA, fluorescence read-out; in the data active = inhibition above about 27%;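 note: 0% = vehicle and 100% = reference inhibitor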
GDH-TPI inh = GDH-TPI coupling enzyme inhibitors, primary screen, artefact control for M. tuberculosis FBA inhibitor project, biochemical, absorbance, full deck | GDH-TPI coupled enzyme counterscreen, NADH absorbance | actives 1.2% (n = 360,000) | inhibition, % at 4.8 µM; in the data active = inhibition above about 30%;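 note: 0% = DMSO wells and 100% = wells lacking the enzyme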
PrPC TRFRET cf = confirmation of inhibitors of cell surface human prion protein, confirmation, cell-based, TR-FRET. cell surface PrPC level. shares compounds with PrPC TRFRET. actives 65% (n = 1,500). inhibition, % at 13.8 µM. AID 743200, 2013; in the data active = inhibition above about 25%
LD9 tox = cytotoxicity in LD9 cells, cytotoxicity control for cell surface PrPc inhibitor project, cell-based, luminescence, high throughput; shares compounds with PrPC TRFRET; luminescence viability; inhibition, % at 13.8 µM; actives 29% (n = 1,500); AID 743201, 2013; in the data active = inhibition above about 9.5%
An asterisk follows results filed as active; nt = not tested or not shown. Only some compounds are listed: those with a hit (about 4.2% of all), similar ones and a draw of the others.

SMILES	RecA splice inh	PrPC TRFRET	BJeLR lethal	Mtb FBA inh	GDH-TPI inh	PrPC TRFRET cf	LD9 tox
COc1ccc(-n2ncc3c(N4CCC(C(N)=O)CC4)ncnc32)cc1	5	36*	0	1	11	29*	-4
C[C@@H](CO)N(CCc1cn(Cc2ccccc2)nn1)S(=O)(=O)c1ccccc1Br	nt	-4	nt	nt	nt	nt	nt
NC(=O)c1nn(-c2cccc(Cl)c2)c(=O)cc1O	-9	49*	-7	0	10	49*	-8
C[n+]1cc2c3c(ccc2c2ccc4cc5c(cc4c21)OCO5)OCO3	nt	87*	nt	nt	nt	101*	99*
O=C(O)c1cc(-c2cccnc2)nc2ccc(Br)cc12	-1	45*	nt	3	4	61*	-6
Nc1c(S(=O)(=O)c2cccc(Cl)c2)c2nc3ccccc3nc2n1CCN1CCOCC1	-9	-8	-3	8	13	nt	nt
CCCC/C=C1/[C@@H](c2ccc(Cl)cc2)N(Cc2ccc3c(c2)OCO3)C2=N[C@@H](c3ccccc3)CC(=O)N21	nt	1	nt	nt	nt	nt	nt
COc1ccc(C(=O)NCCN2C(=O)C3C4C=CC(C4)C3C2=O)cc1OC (stereo unspecified)	nt	3	nt	nt	nt	nt	nt
CCOC(=O)c1cccc(NC(=O)CN(C)S(=O)(=O)c2ccc(Cl)s2)c1	nt	-2	nt	nt	nt	nt	nt
Cc1cc2cc(CNC(=O)c3ccc(S(=O)(=O)N4CCOCC4)cc3)ccc2n1C	3	43*	5	3	10	45*	-6
CC(=O)NN1C(=O)/C(=C\c2ccc(O)cc2)SC1=S	-1	-7	-2	-16	10	nt	nt
Cc1cc(C)n2cc(CSc3ccc(Br)cc3)nc2n1	3	10	-9	8	1	nt	nt
CC(C)(C)c1ccc(S(=O)(=O)Nc2ccc(Cc3ccncc3)cc2)cc1	8	28*	-2	-3	9	44*	7
COc1ccc2[nH]c3c(C)c4ccncc4c(C)c3c2c1	nt	34*	101*	2	-4	34*	42*
O=C1OCCC1Sc1ncnc2sccc12 (stereo unspecified)	3	31*	-3	0	3	32*	3
CC(=O)N(c1ccccc1C)C1CCCC1	-1	-1	-1	-3	-6	nt	nt
O=C(Cc1ccc(NC(=O)C2CCN(C(=O)C3CCCC3)CC2)cc1)Nc1cccc(C(=O)N2CCCC2)c1	nt	-3	nt	nt	nt	nt	nt
Clc1ccc(-n2c(SCc3cccc4ccccc34)nnc2-c2cccnc2)cc1	nt	9	nt	nt	nt	nt	nt
O=C(NCc1cccc(Cl)c1)c1cc(COc2ccc3ncccc3c2)on1	12	25*	0	4	8	26*	15*
CCc1ccccc1Nc1nn2c(=O)c3ccc(C(=O)NCc4ccccn4)cc3nc2s1	-3	38*	-12	0	16	25*	-7
CN(C)S(=O)(=O)c1cccc(NC(=O)CSc2ncnc3ccccc23)c1	5	51*	8	7	9	77*	-4
Cc1ccc2c(Cl)c(C(=O)NCc3cccnc3)sc2c1	1	29*	-7	0	0	43*	-6
CCOc1ccc(-n2c(SCC(=O)Nc3cccc4ccccc34)nnc2-c2cccs2)cc1	nt	-10	nt	nt	nt	nt	nt
C=CCN1C(=O)[C@@H](CC(=O)NCCCOC)[C@]2(C(=O)OC)CCCCC=C12	nt	11	nt	nt	nt	nt	nt
O=C(CSc1ncnc2ccccc12)Nc1cccc(S(=O)(=O)N2CCOCC2)c1	19	68*	3	1	0	66*	3
CCOc1ccccc1NC(=O)Nc1ccc(Cl)cc1	8	26*	1	10	4	13	0
